# Test results published in PubChem BioAssay.
# Activity calls are given as the source filed them.
# What was measured:
# [1] = anti-His antibody binders, primary screen, artefact control for SMM control protein annotation, biochemical, small-molecule microarray, 635 nm fluorescence (AID 1128); conditions: anti-His Alexa647 antibody binding, higher = more signal;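 note: score merges feature fluorescence with signal-to-noise for each printed compound spot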
# [2] = tested on: Human papillomavirus type 1a E7 protein (residues 1-88); assay: HPV1a E7 small-molecule binders, primary screen, biochemical, small-molecule microarray, residues 1-88, 635 nm (AID 1129); conditions: small-molecule microarray binding, fluorescence 635 nm; higher = more signal
# [3] = target: Focal adhesion kinase 1 (Homo sapiens) (UniProt Q05397); assay: small-molecule microarray binders of FAK, primary screen, biochemical, 635/667 nm fluorescence, BSA, DTT (AID 1130); conditions: PTK2 binding, 635 nm fluorescence, higher = more signal;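 note: composite of spot emission at 667 nm and signal to noise over triplicate slides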
# [4] = tested on: Fibrinogen (Alexa647-labelled); assay: fibrinogen binders on compound microarrays, profiling panel, artefact control for SMM control-protein annotation, biochemical, small-molecule microarray, 635/667 nm fluorescence (AID 1131); conditions: fibrinogen-A647 binding fluorescence, higher = more signal;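 note: z-score merges 667 nm fluorescence with per-spot signal-to-noise over triplicate slides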
# [5] = target: Follistatin (Homo sapiens) (UniProt P19883); assay: follistatin binders on small-molecule microarrays, primary screen, biochemical, small-molecule microarray, 635/667 nm fluorescence (AID 1132); conditions: FST binding, 635 nm fluorescence, higher = more signal
# [6] = target: Fibroblast growth factor 2 (Homo sapiens) (UniProt P09038); assay: FGF2 binders on small-molecule microarrays, primary screen, biochemical, small-molecule microarray, 635/667 nm fluorescence (AID 1133); conditions: small-molecule microarray binding, FGF2, fluorescence 635/667; higher = more signal
# [7] = mitochondrial membrane potential change in A549 cells, profiling panel, cell-based, JC-1 fluorescence, basal, 24 h, 100 nL (AID 1138); conditions: higher = more signal;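 note: A549 lung adenocarcinoma cells under basal conditions with no added stimulus; test concentration not given here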
# Lefty1 = Lefty1 binders on small-molecule microarrays, primary screen, biochemical, small-molecule microarray, 635/667 nm fluorescence (AID 1139); conditions: small-molecule microarray binding, fluorescence 635/667; higher = more signal
# [8] = tested on: wheat germ agglutinin (Triticum aestivum), Alexa647-labelled; assay: wheat germ agglutinin binders on compound microarrays, profiling panel, artefact control for SMM control-protein annotation, biochemical, small-molecule microarray, 635/667 nm fluorescence (AID 1140); conditions: WGA-A647 binding, 635 nm fluorescence, higher = more signal;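 note: score merges 667 nm feature emission with signal to noise over triplicate slides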
# [9] = target: Luciferin 4-monooxygenase (Photinus pyralis) (UniProt P08659); assay: firefly luciferase enzyme inhibitors, primary screen, biochemical, luminescence, purified enzyme, 2006 set (AID 1141); conditions: SteadyGlo luminescence, 30 min, higher = more signal, called active from +8 up or from −8 down;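 note: cell-free assay with purified firefly luciferase at 100 ng per well in PBS; test concentration not given here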
# Luciferin 4-monooxygenase (Photinus pyralis), sequence (P08659 whole entry, looked up): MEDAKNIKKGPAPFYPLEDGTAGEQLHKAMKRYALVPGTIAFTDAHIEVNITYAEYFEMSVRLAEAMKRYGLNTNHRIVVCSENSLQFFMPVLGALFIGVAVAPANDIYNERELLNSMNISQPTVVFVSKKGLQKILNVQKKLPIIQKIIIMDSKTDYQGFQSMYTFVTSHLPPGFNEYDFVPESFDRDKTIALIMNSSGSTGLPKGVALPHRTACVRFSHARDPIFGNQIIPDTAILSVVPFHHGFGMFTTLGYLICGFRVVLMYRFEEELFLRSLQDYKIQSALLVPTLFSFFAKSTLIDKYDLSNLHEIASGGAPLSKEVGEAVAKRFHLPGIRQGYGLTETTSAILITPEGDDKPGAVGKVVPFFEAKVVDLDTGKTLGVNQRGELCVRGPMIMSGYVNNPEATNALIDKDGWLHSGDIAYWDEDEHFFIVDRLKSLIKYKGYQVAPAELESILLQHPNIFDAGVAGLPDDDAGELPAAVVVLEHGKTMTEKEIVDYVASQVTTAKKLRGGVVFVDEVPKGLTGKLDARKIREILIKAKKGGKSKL
# Focal adhesion kinase 1 (Homo sapiens), sequence (Q05397 whole entry, looked up): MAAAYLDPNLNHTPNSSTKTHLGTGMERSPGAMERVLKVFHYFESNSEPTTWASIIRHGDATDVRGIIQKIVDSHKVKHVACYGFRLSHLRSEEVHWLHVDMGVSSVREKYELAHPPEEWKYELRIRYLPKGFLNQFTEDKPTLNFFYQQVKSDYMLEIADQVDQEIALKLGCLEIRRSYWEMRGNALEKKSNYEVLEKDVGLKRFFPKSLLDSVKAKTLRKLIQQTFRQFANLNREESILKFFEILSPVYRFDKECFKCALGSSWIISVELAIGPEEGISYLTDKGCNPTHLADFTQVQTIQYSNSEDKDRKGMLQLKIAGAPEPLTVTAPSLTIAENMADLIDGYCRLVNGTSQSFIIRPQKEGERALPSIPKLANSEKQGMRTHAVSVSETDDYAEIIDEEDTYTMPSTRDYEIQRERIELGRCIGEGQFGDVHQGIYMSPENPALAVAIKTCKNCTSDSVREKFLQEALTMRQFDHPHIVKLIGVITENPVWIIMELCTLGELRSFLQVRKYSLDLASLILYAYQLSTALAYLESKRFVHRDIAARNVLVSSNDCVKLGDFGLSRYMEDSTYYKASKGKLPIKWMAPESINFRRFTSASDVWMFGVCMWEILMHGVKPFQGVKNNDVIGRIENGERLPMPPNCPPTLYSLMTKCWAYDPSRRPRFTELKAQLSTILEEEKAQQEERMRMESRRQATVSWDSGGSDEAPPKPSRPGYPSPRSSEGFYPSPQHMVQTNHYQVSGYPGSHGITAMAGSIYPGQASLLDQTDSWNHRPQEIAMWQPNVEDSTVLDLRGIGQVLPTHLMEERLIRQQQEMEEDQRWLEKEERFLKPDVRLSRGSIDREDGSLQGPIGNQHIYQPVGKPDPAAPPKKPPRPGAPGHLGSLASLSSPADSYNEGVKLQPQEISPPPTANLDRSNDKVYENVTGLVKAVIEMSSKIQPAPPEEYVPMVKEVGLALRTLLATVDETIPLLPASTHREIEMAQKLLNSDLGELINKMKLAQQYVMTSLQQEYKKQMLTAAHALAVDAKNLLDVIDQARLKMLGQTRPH
# Fibroblast growth factor 2 (Homo sapiens), sequence (P09038 whole entry, looked up): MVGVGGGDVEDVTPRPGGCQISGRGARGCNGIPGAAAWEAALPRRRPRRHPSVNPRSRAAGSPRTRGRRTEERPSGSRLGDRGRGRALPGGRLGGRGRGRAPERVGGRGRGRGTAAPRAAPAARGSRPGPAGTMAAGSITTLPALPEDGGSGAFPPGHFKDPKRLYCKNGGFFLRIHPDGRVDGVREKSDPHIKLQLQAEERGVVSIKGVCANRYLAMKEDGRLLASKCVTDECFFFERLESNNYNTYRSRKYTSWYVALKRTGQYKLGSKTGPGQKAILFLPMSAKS
# Follistatin (Homo sapiens), sequence (P19883 whole entry, looked up): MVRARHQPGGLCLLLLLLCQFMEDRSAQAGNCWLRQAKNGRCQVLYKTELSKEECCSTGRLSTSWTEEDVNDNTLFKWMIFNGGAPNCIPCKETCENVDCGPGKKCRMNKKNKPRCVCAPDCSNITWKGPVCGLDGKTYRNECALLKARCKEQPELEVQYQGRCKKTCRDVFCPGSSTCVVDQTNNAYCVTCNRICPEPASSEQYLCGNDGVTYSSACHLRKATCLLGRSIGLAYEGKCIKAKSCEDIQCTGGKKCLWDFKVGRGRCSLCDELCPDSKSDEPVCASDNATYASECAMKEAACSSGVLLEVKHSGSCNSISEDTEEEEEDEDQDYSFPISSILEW
Compound,composite z-score [1],composite z-score [2],composite z-score [3],composite z-score [4],composite z-score [5],composite z-score [6],z-score [7],composite z-score (Lefty1),composite z-score [8],z-score [9]
COc1ccc(C#Cc2ccc3c(c2)[C@]2(C(=O)N3)[C@H](c3ccc(OCCO)cc3)N3[C@H](c4ccccc4)[C@H](c4ccccc4)OC(=O)[C@H]3[C@@H]2C(=O)N2CCc3cc(OC)c(OC)cc3C2)cc1,0.78,1.18,0.946,0.532,1.44,1.49,-1.14,1.17,0.863,-0.922 (inactive)
COc1cc(C(O)C2C=CC3C(=O)N(Cc4ccccc4)C(=O)C3N2n2cnnc2)cc(OC)c1OC (stereo not given),0.941,0.869,0.498,0.912,0.448,0.405,-0.417,-0.493,1.15,-2.17 (inactive)
Cc1ccccc1C(O)C1C=CC2C(=O)NC(=O)C2N1Nc1ccc(Cl)cc1Cl (stereo not given),0.817,1.18,0.276,0.866,0.802,-0.344,-1.06,0.518,0.951,-1.08 (inactive)
Cc1ccc(S[C@]2(C(=O)NC(C)C)CC(=O)N(C(C)C)[C@@H]2c2ccc(CO)cc2I)cc1,-0.893,-0.0049,1.58,0.351,-0.077,-0.471,1.28,-0.18,0.169,1.11 (inactive)
CCOC(=O)C=Cc1cc(F)ccc1O,0.354,-0.166,0.727,-0.333,0.0875,0.0013,-1.8,-0.471,0.0203,0.701 (inactive)
CN1C(=O)C2C=CC(C(O)c3ccc(I)cc3)N(Nc3ccccc3)C2C1=O (stereo not given),0.276,1.22,-0.161,1.02,1.19,0.979,0.255,0.465,0.86,-0.431 (inactive)
CCCCCCCCCCC(O)C1C=CC2C(=O)N(c3ccccc3)C(=O)C2N1Nc1ccccc1F (stereo not given),0.0112,0.399,0.674,0.415,-0.348,-0.591,-0.127,-0.833,0.472,0.422 (inactive)
C=C(C(=O)CC[C@H](OC(=O)c1ccccc1-c1ccccc1C(=O)O)c1ccccc1OCCO)C(C)C,-0.0781,0.909,0.0778,-0.115,0.991,1.24,0.743,1.01,0.423,-1.29 (inactive)
[N-]=[N+]=NC[C@H](Cc1ccccc1)NC(=O)c1ccccc1,0.568,-0.165,0.161,-0.0208,-0.487,-0.0599,1.21,-0.156,0.736,-0.53 (inactive)
CCOC(=O)C1=CC[C@@H](c2ccccc2)N(S(=O)(=O)c2ccc(C)cc2)[C@H]1C=Cc1ccccc1,0.906,0.943,0.289,-0.181,-0.28,-0.463,2.17,-0.584,0.152,1.45 (inactive)
CCCCCN1CC=CC23O[C@@H]4/C=C\CCC(C)OC(=O)C4[C@H]2C(=O)N(CCCCCCO)[C@@H]3C1=O (stereo not given in full),0.371,0.229,0.0767,-1.31,0.0532,-0.0946,1.03,0.744,-0.65,0.0812 (inactive)
COc1ccc(C#Cc2ccc3c(c2)[C@]2(C(=O)N3)[C@H](C(=O)Nc3nc4ccccc4s3)[C@H]3C(=O)O[C@H](c4ccccc4)[C@H](c4ccccc4)N3[C@@H]2c2ccccc2OCCO)cc1,0.395,1.1,0.446,0.969,1.16,0.0821,-1.98,0.262,0.371,-0.364 (inactive)
C=CCC(OC(C)=O)[C@@H]1[C@@H](N(Cc2ccc(-c3cccc(C(F)(F)F)c3)o2)C(=O)Cc2ccc(OC)cc2)c2cc(OCCCO)ccc2N1C(=O)Cc1ccc2ccccc2c1 (stereo not given in full),0.083,-1.39,-0.368,0.226,0.131,-0.501,-0.451,-0.27,-0.0571,0.149 (inactive)
C=C(/C(=C/C[C@@H](OC(C)=O)c1ccc(OCCO)cc1)c1cc(C(=O)OC)ccc1OC)C(C)C,1.81,0.999,0.211,0.665,0.776,1.11,0.471,1.36,0.85,-0.6 (inactive)
CCCC=C(CCC)[C@@H](NS(=O)(=O)c1cccc2cccnc12)c1ccc(-c2ccccc2)cc1,0.187,1.19,0.638,0.98,0.964,0.512,1.03,1.11,0.745,2.06 (inactive)
C=CCOC(=O)[C@H]1[C@@H]2C(=O)O[C@@H](c3ccccc3)[C@@H](c3ccccc3)N2[C@@H](c2ccc(OCCOC(=O)[C@H]3C[C@H]4C(=O)N[C@@H](CCCCNC(C)=O)C(=O)N4[C@H]3c3cccc(OCCO)c3)cc2)[C@]12C(=O)Nc1ccc(I)cc12,1.3,1.15,0.439,0.808,1.3,1.68,-1.46,1.55,0.0811,-0.33 (inactive)
CN(C)CCCCCCNC(=O)[C@@H]1C[C@@H]2C(=O)N[C@@H](CCCCN)C(=O)N2[C@@H]1c1ccc(O)cc1,2.6,1.33,3.73,0.957,1.54,1.6,-0.742,1.66,1.73,0.307 (inactive)
CN(C)C(=O)[C@]1(CCS(=O)(=O)c2ccccc2)N=C(c2ccc(OCCCO)cc2)O[C@@H]1c1ccccc1,1.57,1.26,1.23,1,1.29,0.345,0.17,0.476,-0.0414,0.396 (inactive)
C=CCNC(=O)[C@H]1[C@@H]2C(=O)O[C@@H](c3ccccc3)[C@@H](c3ccccc3)N2[C@@H](c2ccc(O)cc2)[C@]12C(=O)N(C(=O)OCCOC)c1ccc(C#CCC(C(=O)OC)C(=O)OC)cc12,0.724,1.13,0.439,0.858,1.32,1.5,-1.74,0.836,0.856,0.315 (inactive)
C=C[C@@H](OC)[C@H](OC(=O)Nc1ccc(OC)cc1)c1ccc(OC)c(O)c1,0.122,-1.06,-0.384,-1.1,0.0112,-0.685,0.232,-0.396,-0.0358,-0.737 (inactive)
C=CCNC(=O)[C@H]1[C@@H]2C(=O)O[C@@H](c3ccccc3)[C@@H](c3ccccc3)N2[C@@H](c2ccc(OCCO)cc2)[C@]12C(=O)Nc1ccc(C#CCNC(N)=O)cc12,-0.293,1.15,0.0494,0.936,1.41,1.05,-0.837,0.767,0.912,-0.0338 (inactive)
CN(C)C(=O)[C@@]1(Cc2ccccc2)COC(c2ccc(OCCCO)cc2)=N1,0.468,0.672,0.292,0.414,-0.13,-0.0827,1.18,-1.51,0.298,-2.68 (inactive)
CCCC=C(CCC)[C@@H](NC(=O)CCc1ccccc1)c1ccc(C(F)(F)F)cc1,0.608,1.16,0.398,0.973,0.809,0.94,3.02,0.17,0.71,1.31 (inactive)
O=c1cccc(-c2ccco2)o1,0.645,0.471,0.082,0.476,1.3,0.879,-0.262,1.02,0.138,0.405 (inactive)
CCCCNC(=O)c1ccc(C#C[Si](C(C)C)(C(C)C)C(C)C)c(OC(C)=O)c1,0.823,1.13,0.124,0.598,1.15,0.883,-2.05,1.01,1.08,0.683 (inactive)
COCCOC(=O)N1C(=O)[C@@]2(c3cc(C#Cc4ccc(OC)cc4)ccc31)[C@H](C(=O)NC[C@H](O)c1ccccc1)[C@H]1C(=O)O[C@H](c3ccccc3)[C@H](c3ccccc3)N1[C@@H]2c1ccc(OCCO)cc1,1.24,1.2,-0.103,0.801,1.29,1.01,-1.77,1.15,0.815,-0.459 (inactive)
O=C(CS)NCCCCCCNC(=O)[C@@H]1C[C@@H]2C(=O)NCC(=O)N2[C@@H]1c1ccc(O)cc1,2.52,-0.41,0.0509,-0.975,0.526,1.18,0.601,-0.628,-0.498,-1.38 (inactive)
CC(C)c1ccc(NN2C(C(O)Cc3ccccc3)C=CC3C(=O)N(c4ccccc4)C(=O)C32)cc1 (stereo not given),0.829,1.11,1.16,0.958,1.28,-0.0551,-1.24,0.441,0.797,-0.959 (inactive)
